Over roughly 5,000 sequences, “log2 normalized fluorescence” has its median near 0.089; the highest 2% begin near 0.81. What follows is part of a selection rich in the highest values, with near analogues and random picks from the rest.

The target in this experiment is MYC (p64);MAX (p21), in MYC:MAX (human;human, UniProt P01106-1;P61244-2 1-439;1-151, |). As to the kind of experiment: protein-binding microarray (anti-MAX antibody); PBM: 15 mM Tris-HCl pH 7.5, 100 mM KCl, 0.075% NP40, 7.5 mM beta-mercaptoethanol, 375 ng/ul BSA, 8 ng/ul poly(dA-dT):(dA-dT), 550 ng complex, 60 min, room tempe; high values mean tight binding. The following applies: protein: recombinant;recombinant; tags: 6xHis;6xHis; copies: 1;1; label: 3' end of printed strand (linker) attached to glass slide; dsDNA, one strand shown. A digest of the protocol: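 Recombinant His-tagged human MYC:MAX or MAX:MAX dimers (550 ng, expressed in E. coli) were incubated for 60 min at room temperature in Tris-KCl buffer, pH 7.5, with NP40, BSA and poly(dA-dT) competitor. The custom Agilent glass array held ~5000 unique 12-nt sequences, each spotted in triplicate and made double-stranded by primer extension. Bound protein was detected with anti-MAX and secondary antibodies and scanned at 543 nm. Binding is reported as log2 normalized fluorescence.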
Sequence of MYC (p64);MAX (p21), in MYC:MAX (P01106 16-454, chain 1 of 2): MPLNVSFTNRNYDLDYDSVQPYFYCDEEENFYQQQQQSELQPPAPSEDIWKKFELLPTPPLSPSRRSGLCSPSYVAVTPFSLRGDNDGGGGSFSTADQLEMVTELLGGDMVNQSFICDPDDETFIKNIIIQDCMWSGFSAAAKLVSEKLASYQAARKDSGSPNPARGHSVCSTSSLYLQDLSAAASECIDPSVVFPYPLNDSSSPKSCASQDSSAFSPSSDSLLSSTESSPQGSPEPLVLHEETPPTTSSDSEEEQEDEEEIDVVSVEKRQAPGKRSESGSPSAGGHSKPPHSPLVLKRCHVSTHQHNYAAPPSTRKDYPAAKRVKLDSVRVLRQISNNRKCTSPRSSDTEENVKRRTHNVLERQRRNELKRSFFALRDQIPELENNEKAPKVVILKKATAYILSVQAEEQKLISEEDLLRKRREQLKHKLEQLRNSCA
Sequence of MYC (p64);MAX (p21), in MYC:MAX (P61244 other isoform, or with tags, fused parts or gaps |, chain 2 of 2): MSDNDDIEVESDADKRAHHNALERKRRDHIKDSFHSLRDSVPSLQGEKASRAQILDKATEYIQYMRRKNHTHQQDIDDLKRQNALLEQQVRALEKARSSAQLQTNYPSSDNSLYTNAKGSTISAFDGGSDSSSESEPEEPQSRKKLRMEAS
In the case of “CCGGCTCACACGTTTTATTAATAGCTAAGATTACTATATCGACG”, the binding signal is 0.662 log2 normalized fluorescence. On to “CCGGCTCACACGGGTTATTAATAGCTAAGATTACTATATCGACG”, for which the binding signal is 0.461 log2 normalized fluorescence. For the sequence “CCGGCAGTCACATGGTATTAATAGCTAAGATTACTATATCGACG”, the binding signal is 0.995 log2 normalized fluorescence. As for “CCGGCTGAGATGCTGTATTAATAGCTAAGATTACTATATCGACG”, the figure is -0.0512 log2 normalized fluorescence; as for “CCGGCGGGCACGTGGTCTTAATAGCTAAGATTACTATATCGACG”, 0.929 log2 normalized fluorescence.

Regarding “CCGGCAGACTCGTTGTATTAATAGCTAAGATTACTATATCGACG”, the binding signal is 0.374 log2 normalized fluorescence. With “CCGGCTGATGTAATGTATTAATAGCTAAGATTACTATATCGACG”, the binding signal is 0.000857 log2 normalized fluorescence. As for “CCGGCCGGCACGTGGTATTAATAGCTAAGATTACTATATCGACG”, the figure is 0.723 log2 normalized fluorescence; as for “CCGGCTCACACGTGATATTAATAGCTAAGATTACTATATCGACG”, 0.75 log2 normalized fluorescence; as for “CCGGCTGAGGGACGGTATTAATAGCTAAGATTACTATATCGACG”, 0.0602 log2 normalized fluorescence. As for “CCGGCTGACGCTTTGTATTAATAGCTAAGATTACTATATCGACG”, the figure is 0.148 log2 normalized fluorescence. “CCGGCGATCACGTGGTATTAATAGCTAAGATTACTATATCGACG”: the binding signal is 0.946 log2 normalized fluorescence. As for “CCGGCTGAACATGGGTATTAATAGCTAAGATTACTATATCGACG”, the figure is 0.288 log2 normalized fluorescence; as for “CCGGCTGAGTACCTGTATTAATAGCTAAGATTACTATATCGACG”, 0.076 log2 normalized fluorescence. On to “CCGGCAGACACGCGATATTAATAGCTAAGATTACTATATCGACG”, for which the binding signal is 0.437 log2 normalized fluorescence.

For the sequence “CCGGCTGACGCGTGATATTAATAGCTAAGATTACTATATCGACG”, the binding signal was 0.675 log2 normalized fluorescence. For the sequence “CCGGCTGACGTGTGGTATTAATAGCTAAGATTACTATATCGACG”, the binding signal was 0.252 log2 normalized fluorescence. For the sequence “CCGGCATACACGTGGTATTAATAGCTAAGATTACTATATCGACG”, the binding signal was 0.842 log2 normalized fluorescence. As for “CCGGCTGAACGCGTGTATTAATAGCTAAGATTACTATATCGACG”, the figure is 0.587 log2 normalized fluorescence. Consider “CCGGCTCTCACGTGGTATTAATAGCTAAGATTACTATATCGACG”, for which the binding signal is 0.891 log2 normalized fluorescence. As for “CCGGCTGAGCCGCTGTATTAATAGCTAAGATTACTATATCGACG”, the figure is 0.0565 log2 normalized fluorescence; as for “CCGGCGGACACGTGGTATTAATAGCTAAGATTACTATATCGACG”, 0.99 log2 normalized fluorescence; as for “CCGGCTGACCAAGTGTATTAATAGCTAAGATTACTATATCGACG”, 0.214 log2 normalized fluorescence.

For the sequence “CCGGCTGACACGTGAGCTTAATAGCTAAGATTACTATATCGACG”, the binding signal is 0.713 log2 normalized fluorescence. Next, “CCGGCTTGCACTTGGTATTAATAGCTAAGATTACTATATCGACG”: 0.318 log2 normalized fluorescence; “CCGGCTGACACGTTAGATTAATAGCTAAGATTACTATATCGACG”: 0.482 log2 normalized fluorescence; “CCGGCTGACATGTGGTTTTAATAGCTAAGATTACTATATCGACG”: 0.359 log2 normalized fluorescence. As for “CCGGCGGACACGTGCTATTAATAGCTAAGATTACTATATCGACG”, the figure is 0.839 log2 normalized fluorescence. Consider “CCGGCTGATCCCCCGTATTAATAGCTAAGATTACTATATCGACG”, for which the binding signal is 0.0512 log2 normalized fluorescence.

Consider “CCGGCTGCCACGAGGAATTAATAGCTAAGATTACTATATCGACG”, for which the binding signal is 0.707 log2 normalized fluorescence. Regarding “CCGGCGAGCACGTGGTATTAATAGCTAAGATTACTATATCGACG”, the binding signal was 0.525 log2 normalized fluorescence. With “CCGGCTGAAACCGCGTATTAATAGCTAAGATTACTATATCGACG”, the binding signal was 0.25 log2 normalized fluorescence.

In the case of “CCGGCCGTCACGTGGTATTAATAGCTAAGATTACTATATCGACG”, the binding signal was 0.809 log2 normalized fluorescence.

With “CCGGCTGATTACGAGTATTAATAGCTAAGATTACTATATCGACG”, the binding signal was 0.0125 log2 normalized fluorescence. On to “CCGGCTGAACCGCGGTATTAATAGCTAAGATTACTATATCGACG”, for which the binding signal was 0.103 log2 normalized fluorescence.

“CCGGCTGAGTGATCGTATTAATAGCTAAGATTACTATATCGACG”: the binding signal was 0.194 log2 normalized fluorescence. Next, “CCGGCTGACCGCGGGTATTAATAGCTAAGATTACTATATCGACG”: 0.33 log2 normalized fluorescence. With “CCGGCTGACGTTTTGTATTAATAGCTAAGATTACTATATCGACG”, the binding signal was -0.0354 log2 normalized fluorescence. In the case of “CCGGCCGACACGTGGAATTAATAGCTAAGATTACTATATCGACG”, the binding signal is 0.832 log2 normalized fluorescence. As for “CCGGCTGAAGAGCTGTATTAATAGCTAAGATTACTATATCGACG”, the binding signal is 0.00393 log2 normalized fluorescence. Next, “CCGGCTTACACGTGGTGTTAATAGCTAAGATTACTATATCGACG”: 0.827 log2 normalized fluorescence; “CCGGCGGAGACGATGTTTTAATAGCTAAGATTACTATATCGACG”: 0.0761 log2 normalized fluorescence. Next, “CCGGCTGACACGTAGAGTTAATAGCTAAGATTACTATATCGACG”: 0.293 log2 normalized fluorescence; “CCGGCTGAGCGCAGGTATTAATAGCTAAGATTACTATATCGACG”: 0.113 log2 normalized fluorescence. As for “CCGGCGGACACGTGTGATTAATAGCTAAGATTACTATATCGACG”, the figure is 0.779 log2 normalized fluorescence; as for “CCGGCTGAATAATTGTATTAATAGCTAAGATTACTATATCGACG”, -0.0392 log2 normalized fluorescence. Take “CCGGCGCTCACGTGGTATTAATAGCTAAGATTACTATATCGACG”: the binding signal is 0.815 log2 normalized fluorescence.

As to “CCGGCTGACCATTGGTATTAATAGCTAAGATTACTATATCGACG”, the binding signal is 0.0788 log2 normalized fluorescence. As for “CCGGCATCCACGTGGTATTAATAGCTAAGATTACTATATCGACG”, the figure is 0.471 log2 normalized fluorescence; as for “CCGGCTGACACGTGTAATTAATAGCTAAGATTACTATATCGACG”, 0.708 log2 normalized fluorescence. As to “CCGGCTAATACGTGGTGTTAATAGCTAAGATTACTATATCGACG”, the binding signal was 0.417 log2 normalized fluorescence. Consider “CCGGCTGAACGTGTGTATTAATAGCTAAGATTACTATATCGACG”, for which the binding signal was 0.493 log2 normalized fluorescence. Next, “CCGGCTGATGAGACGTATTAATAGCTAAGATTACTATATCGACG”: -0.0198 log2 normalized fluorescence. As for “CCGGCTGACACGTGTTGTTAATAGCTAAGATTACTATATCGACG”, the figure is 0.83 log2 normalized fluorescence. As for “CCGGCTGATCCGCTGTATTAATAGCTAAGATTACTATATCGACG”, the figure is -0.0182 log2 normalized fluorescence; as for “CCGGCAGACACGTGATATTAATAGCTAAGATTACTATATCGACG”, 0.851 log2 normalized fluorescence. As for “CCGGCACGCACGTGGTATTAATAGCTAAGATTACTATATCGACG”, the binding signal is 0.838 log2 normalized fluorescence.

(Values after publication PMC5515408, “Sequence-specific DNA binding by MYC/MAX to low-affinity non-E-box motifs”.)
